Only some compounds are listed: those with a hit (about 12% of all), similar ones and a draw of the others.
Pf growth 96h: P. falciparum growth inhibition at 96 hour, primary screen for plastid delayed-death inhibitors | P. falciparum luciferase reporter growth, 96 h | Potency, µM (highest dose often 28.7 µM), actives largely listed as inhibitors | 6.9% of 320,000 active | AID 504834
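Readout is luminescence from an integrated firefly luciferase in P. falciparum. Red cells, 2% hematocrit and 0.05% parasitemia final, were cultured with compound through two parasite generations (96 hours) at 37 C, 5% CO2.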
SARS PLP yeast: inhibitors of SARS-CoV papain-like protease in yeast; S. cerevisiae expressing SARS-CoV PLpro, growth rescue; Potency, µM (titrated, usually from 32.9 µM), usual class: activators; 0.19% of 330,000 active; AID 485353; calls by dose curve; note: nearly all actives have a fitted effect of over 55% in size
AMA1 RON2 block: disrupts binding of P. falciparum AMA1 to RON2 | Potency, µM (titrated, usually from 58.2 µM), hits mostly inhibitors | AlphaScreen AMA1-biotinylated RON2 peptide binding | 0.2% of 360,000 active; note: nearly all actives have a fitted effect of over 45% in size
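AMA1 (3D7) with his tag at 25 nM final met compounds first, then biotinylated RON2 peptide at 25 nM; detection used donor plus acceptor beads, 10 µg/mL apiece, read by AlphaScreen after 30 min at room temperature.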
HCV inh: HCV inhibition. Huh7.5.1 HCVcc-Cre infection, luciferase reporter, 44 h. Potency, µM (series often up to 41.8 µM), actives largely listed as inhibitors. 3.4% of 340,000 active
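Cells seeded at 1,000/well and cultured 4 h, then compounds added followed by HCVcc-Cre virus (~0.5 moi). After 44 h further culture, luciferase substrate was added, plates held 15 min at room temperature, and luminescence read for 15 sec.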
Pf growth 48h: P. falciparum growth inhibition at 48 hours (one generation) | P. falciparum luciferase growth in erythrocytes, 48 h | Potency, µM (top dose mostly 28.7 µM), actives largely listed as inhibitors | 5.9% of 310,000 active
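Read-out is firefly luciferase luminescence from an integrated reporter in P. falciparum, so falling signal marks reduced parasite growth. Infected erythrocytes were at 2% hematocrit and 0.1% parasitemia (final) in Albumax-supplemented RPMI 1640.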
NS1 inh: influenza NS1 inhibition; Potency, µM (highest dose often 46.1 µM); 0.4% of 270,000 active; AID 2326; calls by dose curve; note: actives are rising curves; nearly all actives have a fitted effect of over 50% in size
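Recovery from NS1-induced slow growth read by OD600 in budding yeast switched to galactose assay medium (pH 6.0, -URA) at 1:100 dilution. Compound 23 nl per well; the matching strain lacking NS1 serves as control.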
Each line names hits and unclear results; the compound was inactive in the other large screens; ! = not active in a repeat. Unless noted, calls come from the whole dose curve; as a rule, active = well fitted curve in the direction sought with a large enough effect; inconclusive = small, poorly fitted or top-dose-only effect, or another doubt; inactive = no such curve, though single readings can be large; an effect the other way counts as inactive or inconclusive.

O=C(Nc1ccc(N2CCN(C(=O)c3ccco3)CC2)c(Cl)c1)c1cccs1	HCV inh inconclusive, Pf growth 48h 5.2µM (no result: Pf growth 96h)
O=[N+]([O-])c1cc(S(=O)(=O)C(F)(F)F)ccc1NCC1CCCO1 (centres undefined)	none
O=C(CCNC(=O)c1ccc(Cl)cc1)NCc1ccco1	none (no result: Pf growth 96h, Pf growth 48h, NS1 inh)
CC(=O)Nc1cc(-c2ccc(Cl)cc2)nn1-c1ccccc1	Pf growth 96h 9.28µM
COc1cc(NS(=O)(=O)c2c(C(=O)N3CCOCC3)c(C)n(C)c2C)cc(OC)c1OC	Pf growth 96h inconclusive
c1ccc(-c2nc3nc4ccccc4nc3n2Cc2ccco2)cc1	none
CCN1C(=O)[C@H]2[C@@H](c3ccc(-c4ccccc4)cc3)N3CCC[C@@]3(C(=O)OC)[C@H]2C1=O	Pf growth 96h 13.1µM, Pf growth 48h 4.65µM (no result: NS1 inh)
C=CC[C@H](CC(=O)N(CCO)Cc1ccccc1)C(=O)N[C@H](COC(=O)[C@@H](CC=C)CC(=O)OC(C)(C)C)Cc1c[nH]c2ccccc12	HCV inh inconclusive (no result: Pf growth 96h, Pf growth 48h, NS1 inh)
OCc1cc(C(O)CNCCCCCCOCCCCc2ccccc2)ccc1O (centres undefined)	Pf growth 96h 12µM, HCV inh 8.91µM, Pf growth 48h 13.1µM
CCOC(=O)c1c(CSC(=N)N)n(-c2ccc(C)cc2)c2cc(Br)c(OC(C)=O)cc12	Pf growth 96h 3.3µM, HCV inh inconclusive, Pf growth 48h 7.4µM
Cc1ccccc1OCc1nnc(SCc2nc3ccccc3c(=O)[nH]2)n1C	none (no result: NS1 inh)
CN(C)S(=O)(=O)c1ccc(C(=O)Nc2cc(S(=O)(=O)Nc3ccccc3Cl)ccc2N2CCCCC2)cc1	Pf growth 96h 1.31µM, HCV inh inconclusive, Pf growth 48h 2.33µM, NS1 inh inconclusive
COc1ccccc1OCCn1cc(C(=O)c2ccco2)c2ccccc21	Pf growth 96h inconclusive, HCV inh inconclusive, Pf growth 48h 12µM
COc1ccc2[nH]cc(CCNC(=O)Cc3ccc(F)cc3)c2c1	Pf growth 96h inconclusive
Cn1c(=O)n(CC(N)=O)c(=O)c2c1nc(Br)n2Cc1ccccc1	Pf growth 96h 2.08µM
COc1ccc2nc(SCC(=O)NC3CCCC3)c(C)cc2c1	none
O=C(c1cccc(Cl)c1)N1CCN(C2CCCCC2)CC1	none
O=C(CCC1CCN(C(=O)c2ccco2)CC1)NCc1ccc(F)cc1	Pf growth 96h inconclusive
Cc1cc(Br)ccc1NC(=O)CN(C)Cc1cccs1	Pf growth 48h inconclusive
O=C(C1=C[C@H](C2CCCCC2)C[C@H](OCCCCO)O1)N1CCN(Cc2ccc3c(c2)OCO3)CC1	Pf growth 96h 5.9µM, HCV inh inconclusive, Pf growth 48h 12µM
O=C1c2ccccc2C(=O)c2c(NCCCN(CCO)CCO)cccc21	AMA1 RON2 block inconclusive, HCV inh 14µM, Pf growth 48h inconclusive
C=CCC[C@@H](Cc1ccc(F)cc1)C(=O)OC[C@@H](Cc1ccccc1)NC(=O)[C@@H](CC=C)CC(=O)N[C@@H](CO)Cc1ccccc1	none (no result: Pf growth 96h, Pf growth 48h, NS1 inh)
COc1ccc(CCNc2oc(COc3ccccc3Cl)nc2C#N)cc1OC	Pf growth 96h 3.7µM, HCV inh inconclusive, Pf growth 48h 8.28µM
COc1ccc(/C=C2\CC/C(=C\c3ccc(OC)c(OC)c3)C2=O)cc1OC	Pf growth 96h inconclusive, AMA1 RON2 block inconclusive, HCV inh inconclusive
CSc1nc(C)c(CCO)c(=O)[nH]1	Pf growth 48h inconclusive (no result: NS1 inh)
COc1ccc(-c2[nH]ncc2CN2CCCC(C(=O)c3cccc(OC)c3)C2)cc1 (centres undefined)	HCV inh inconclusive
O=C(CNC(=O)c1ccccc1F)NCc1ccncc1	AMA1 RON2 block inconclusive (no result: Pf growth 96h, Pf growth 48h, NS1 inh)
CCCCNC(=O)c1ccc(SCC(=O)N(CC)CC)c([N+](=O)[O-])c1	Pf growth 96h 1µM (no result: NS1 inh)
Cc1sc2ncnc(N3CCN(Cc4ccccc4)CC3)c2c1-c1ccccc1	Pf growth 96h 10.4µM, HCV inh inconclusive, Pf growth 48h 11.7µM
CCCCCOc1ccc(C(C)(O)C(CN2CCOCC2)c2ccccc2)cc1 (centres undefined)	HCV inh inconclusive, Pf growth 48h inconclusive
C#CCNC(=O)C1=C[C@H](c2csc3ccccc23)C[C@H](OCc2ccc(CO)cc2)O1	Pf growth 96h inconclusive, HCV inh inconclusive, Pf growth 48h inconclusive
CCC(=O)Oc1ccc(C(=O)Nc2ccc3c(c2)C(=O)N(C2CCCCC2)C3=O)cc1	Pf growth 96h 10µM, HCV inh inconclusive (no result: Pf growth 48h)
CC(C)(C)NC(=O)CN1CCCN(C(=O)COc2ccc(Cl)c3ccccc23)CC1	Pf growth 96h inconclusive, Pf growth 48h 12µM (no result: NS1 inh)
CCn1nc(NC(=O)c2cccnc2)c2cc3cccc(C)c3nc21	HCV inh inconclusive
O=C(/C=C/c1ccccc1)Nn1c(-c2cccs2)nc2ccccc2c1=O	none
CC(=O)Nc1cc(-c2ccccc2)nn1Cc1ccc(Cl)cc1	none
CCc1ccc(-c2cc(C)no2)cc1S(=O)(=O)NCCc1ccc(OC)c(OC)c1	Pf growth 96h 11.7µM
CCOc1ccc(C(=O)NCC(=O)NNC(=O)CN(C)S(=O)(=O)c2ccc(Cl)cc2)cc1OCC	none (no result: Pf growth 96h, SARS PLP yeast, Pf growth 48h, NS1 inh)
O=C(Nc1nc2n(n1)C(c1ccccc1)C=C(c1ccccc1)N2)c1ccco1 (centres undefined)	Pf growth 96h inconclusive, Pf growth 48h 8.3µM
C[C@]12C=CC(=O)C=C1CC[C@@H]1[C@@H]2[C@@H](O)C[C@@]2(C)[C@H]1CC[C@]2(O)C(=O)CO	none
Cc1ccc(NC(=O)COc2coc(CN3c4ccccc4CC3C)cc2=O)c(C)c1 (centres undefined)	Pf growth 96h inconclusive, HCV inh inconclusive, Pf growth 48h inconclusive (no result: NS1 inh)
OCCC1CN(C2CCN(c3ccccc3)CC2)CCN1Cc1ccc(F)c(F)c1 (centres undefined)	Pf growth 48h inconclusive
COc1ccc(C2(C)NC(=O)N(CC(=O)Nc3ccc(C)cc3Br)C2=O)cc1OC (centres undefined)	Pf growth 96h 3.7µM, Pf growth 48h inconclusive
O=c1ccc(-c2nc3ccccc3n2Cc2ccccc2Cl)c[nH]1	Pf growth 96h inconclusive
CC(C)NC(=O)CCN1C(=O)c2ccccc2Sc2ncccc21	Pf growth 96h 6.57µM
COc1ccc(C(=O)OCCN2CCN(C3=NS(=O)(=O)c4ccccc43)CC2)cc1OC	Pf growth 96h 8.28µM
COCc1nnc(NC(=O)c2ccc(S(=O)(=O)N3CCCc4ccccc43)cc2)o1	Pf growth 96h inconclusive, HCV inh 13µM, Pf growth 48h inconclusive (no result: NS1 inh)
COc1ccc(-c2cc(C(=O)Oc3ccc([N+](=O)[O-])cc3)c3ccccc3n2)cc1	Pf growth 96h 13µM

Source: PubChem (National Center for Advancing Translational Sciences (NCATS))
